In the library only some 9.3% were active in any assay of this set; here they are far more common.
NPC1 prom act: qHTS Assay for NPC1 Promoter Activators. 320,000 tested, 2.4% active. AID 485313, 2010. Huh7 NPC1 promoter luciferase reporter, 24 h. Potency, µM (titrated, usually from 9.22 µM), inactives show at the highest dose activation, usual class: activators; also: % of control where 0% means no effect; nearly all actives have a fitted effect of over 60% in size
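Luciferase expression driven by the NPC1 promoter was measured in stably transfected Huh7 cells after a 24 h compound incubation, using a luciferase reagent and a luminescence read.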
FLuc modulator: qHTS profiling assay for firefly luciferase inhibitor/activator using purifed enzyme and Km concentrations of substrates (counterscreen for miR-21 project). purified FLuc, Km substrates, luminescence inhibition. Potency, µM (highest dose often 57.5 µM), for the others: at the highest dose activity change, negative = inhibition, hits mostly inhibitors. 360,000 tested, 6.9% active. AID 588342, 2011;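 also: plate controls were vehicle for no effect and reference inhibitor for full effect; nearly all actives have a fitted effect of over 55% in size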
Target sequence (P08659 whole entry, looked up): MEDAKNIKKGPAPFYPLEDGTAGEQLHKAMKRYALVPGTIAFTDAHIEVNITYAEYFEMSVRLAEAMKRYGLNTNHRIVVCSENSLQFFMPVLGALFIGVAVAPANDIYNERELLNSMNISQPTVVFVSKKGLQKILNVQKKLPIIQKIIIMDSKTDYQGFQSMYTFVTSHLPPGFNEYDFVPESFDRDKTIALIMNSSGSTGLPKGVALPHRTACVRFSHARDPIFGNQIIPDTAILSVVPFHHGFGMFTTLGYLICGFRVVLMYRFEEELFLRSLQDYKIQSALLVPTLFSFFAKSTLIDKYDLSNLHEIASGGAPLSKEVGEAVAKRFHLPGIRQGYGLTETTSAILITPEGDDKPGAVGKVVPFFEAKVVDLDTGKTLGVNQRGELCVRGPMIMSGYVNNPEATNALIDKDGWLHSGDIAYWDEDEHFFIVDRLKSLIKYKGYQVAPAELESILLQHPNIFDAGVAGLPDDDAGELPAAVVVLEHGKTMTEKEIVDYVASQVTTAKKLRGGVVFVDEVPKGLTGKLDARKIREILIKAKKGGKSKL
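Purified P. pyralis luciferase (10nM final) with 10uM D-luciferin and 10uM ATP (Km levels) in 50mM Tris acetate pH 7.5, 10mM Mg acetate, 0.01% Tween-20, 0.05% BSA; qHTS 6-point titration, ~60 µM downward; luminescence read.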
ELG1 genotox: qHTS screen for small molecules that induce genotoxicity in human embryonic kidney (HEK293T) cells expressing luciferase-tagged ELG1 | HEK293T ELG1-luciferase reporter, luminescence, 16 h | Potency, µM (titrated, usually from 46 µM), for inactives: top-dose activity change, positive = activation, hits mostly activators | 330,000 tested, 1.3% active | AID 504466, 2011; also: % of control where 0% means no effect; nearly all actives have a fitted effect of over 60% in size
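Step 1: seed 2,000 HEK293T ELG1-luciferase cells per well. Step 2: add compound or DMSO, incubate 16 hr at 37 °C. Step 3: ONE-Glo, 30 min at room temperature, read luminescence.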
Rab9 promoter act: qHTS Assay for Rab9 Promoter Activators; Huh7 Rab9 promoter-luciferase reporter, luminescence, 24 h; Potency, µM (series often up to 9.22 µM), without a hit: at the highest dose activation, negative = inhibition, most hits filed as activators; 320,000 tested, 2.8% active; AID 485297, 2010; also: % of control where 0% means no effect; nearly all actives have a fitted effect of over 60% in size
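Rab9 promoter-driven luciferase in stably transfected Huh7 cells; 1500 cells/well rested 2 h, exposed to compound in DMSO for 24 h at 37 °C, 5% CO2. Luminescence read 10 min after adding luciferase reagent at ambient temperature.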
ELG1 repair inh: qHTS screen for small molecules that inhibit ELG1-dependent DNA repair in human embryonic kidney (HEK293T) cells expressing luciferase-tagged ELG1; HEK293T ELG1-luciferase reporter, luminescence, 16 h; DNA damage induced by 5-fluorouridine; Potency, µM (series often up to 46.1 µM), inactives show at the highest dose activity change, negative = inhibition, usual class: inhibitors; 330,000 tested, 2.3% active; also: % is scaled to controls: 0 for no effect and ±100 for the full control effect; nearly all actives have a fitted effect of over 55% in size
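HEK293T cells expressing luciferase-tagged ELG1 (2,000/well) received 5-Fluorouridine plus compound or DMSO for 16 hr at 37 °C. Luciferase was read by ONE-Glo luminescence after 30 min at room temperature.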
SMN2 splice up: qHTS Assay for Enhancers of SMN2 Splice Variant Expression. AID 1458, 2008. HEK293 SMN2-luciferase splicing reporter, luminescence, 30-36 h. Potency, µM (highest dose often 46.1 µM), without a hit: at the top dose activity change, positive = activation, hits mostly activators. 210,000 tested, 2.8% active; also: % of control where 0% means no effect; nearly all actives have a fitted effect of over 55% in size
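HEK293 cells carry an SMN2 […]–luciferase reporter in which exon 7 inclusion puts luciferase in frame. Cells were plated 10-12 h before compound addition, then incubated 30-36 h at 37C. ONE-Glo luminescence was read; sodium butyrate at 4.5 mM final served as control.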
Numbers without * were called inactive; u = inconclusive; x = no result shown; [ ] = another dose, or the depositor's remark. Calls follow the shape of the dose curve; as a rule, active = well fitted curve in the direction sought with a large enough effect; inconclusive = small, poorly fitted or top-dose-only effect, or another doubt; inactive = no such curve, though single readings can be large; an effect the other way counts as inactive or inconclusive. Potency is read from the fitted curve at half-maximal effect.

SMILES | NPC1 prom act | FLuc modulator | ELG1 genotox | Rab9 promoter act | ELG1 repair inh | SMN2 splice up
Cc1cc(NC(=O)CSc2nnnn2C2CCCC2)no1 | -2% | 2% | 1% | -1% | 8% | 16%
CC(C)Oc1ccc(C(=O)Nc2nnc3n2CCS3)cc1 | x | 11µM* | x | x | x | x
O=C(CC1CCCCC1)NCCOc1ccccc1 | 11% | -11% | 6% | 1% | u | 8%
Cc1cccc(/C=C/c2ccccc2)n1 | 13µM* | x | x | 11µM* | x | u
NC(=O)c1ccccc1NC(=O)CSc1nc2ccccc2c(=O)[nH]1 | 0% | 1% | -4% | 7% | -1% | x
Nc1ccccc1-c1nc2ccccc2c(=O)o1 | 8% | 11µM* | 1% | 17% | u | x
Cc1cc(NC(=O)/C=C/c2ccccc2)no1 | u | 12µM* | u | 2.8µM* | u | u
O=C(O)c1ccc(N/N=C/C=C/c2ccccc2[N+](=O)[O-])cc1 | 1.4µM* | 3.4µM* | u | 1.4µM* | u | 8.9µM*
COc1ccc(NC(=O)C(NS(=O)(=O)c2ccc3c(c2)CCCC(=O)N3)C(C)C)c(OC)c1 (configuration not stated) | x | -5% | x | x | x | x
O=C(c1cc(-c2ccc(Cl)cc2Cl)on1)N1CCCC1 | 0.89µM* | 0.43µM* | 2.9µM* | 1µM* | u | x
C/C(=N\NC(=O)C1(C)CC1(Br)Br)c1ccc(NC(=O)C2CCC2)cc1 (configuration not stated) | -4% | 3% | -4% | 1% | 6.5µM* | -14%
CC(/C=N/NC(=O)c1n[nH]c2c1CCC2)=C\c1ccccc1 | 28% | 4.8µM* | 2.3µM* | 2% | u | u
COc1ccc2sc3ccccc3c(=O)c2c1OC | u | 15µM* | u | u | u | 19%
O=C(Cc1ccc(Cl)c(Cl)c1)N1CCOCC1 | 0% | -1% | -1% | -8%[1.84 µM] | u | x
Cc1nn(CC(=O)NCc2ccc(F)cc2)c2ccccc12 | x | -8% | x | x | x | x
O=C(Nc1ccc(N2CCOCC2)c(F)c1)c1cccs1 | 0.5µM* | 4.3µM* | 6.5µM* | 0.4µM* | u | x
Cc1ccc(C(=O)Nc2nc3ccc(S(=O)(=O)N4CCCC4)cc3s2)cc1 | x | -5% | x | x | x | x
COc1ccc(NC(=O)CN(C)C(=O)c2cn(-c3ccccc3)nc2-c2ccc(F)cc2)cc1 | -1% | 21µM* | -4% | 1% | u | x
COc1ccc(C(F)(F)F)cc1N/C=C/c1nnnn1-c1ccc(C)cc1 | -2% | -6% | 0% | 2% | 5% | x
CCCCn1cnc2c(sc3nc4c(cc32)CSC(C)(C)C4)c1=O | 0.63µM* | 1.1µM* | u | 1.1µM* | u | 4µM*
CCCCN(CC)C(=O)c1cc2cc3ccc(OC)cc3nc2o1 | u | 15µM* | 4% | u | u | -5%
Cn1c(CC(=O)Nc2ccccc2)nnc1SCC(=O)Nc1ccc(N2CCOCC2)cc1 | 21% | 12µM* | u | 15% | u | x
Cc1ccc(OCC(=O)Nc2ccc(F)cc2)cc1 | -1% | 15µM* | u | -5% | u | 19%
COc1cc(OC)cc(C(=O)/C=C2\Sc3ccccc3N2C)c1 | u | 7.6µM* | u | u | u | x
COC(=O)N1CC(=O)N(OC)C1c1ccc(Cl)cc1Cl (configuration not stated) | -4% | -1% | 0% | 0% | -5% | -20%
SMILES | NPC1 prom act | FLuc modulator | ELG1 genotox | Rab9 promoter act | ELG1 repair inh | SMN2 splice up
CCOC(=O)c1ccc(Cl)c(NC(=O)c2cccnc2)c1 | -5% | -2% | -2% | 0% | 6% | x
O=C(Nc1nc2ccccc2[nH]1)c1ccccc1[N+](=O)[O-] | u | u | 15% | 20% | u | 13µM*
Cn1cc(S(=O)(=O)N2CCCCC2)cc1C(=O)N1CCN(c2ccccc2F)CC1 | x | -4% | x | x | x | x
O=C(Nc1ccc(C(=O)N2CCN(c3ccc(F)cc3)CC2)cc1)c1nsc2ccccc12 | x | 7.6µM* | x | x | x | x
COc1cc(Cl)ccc1OCc1cc(C(=O)N[C@H]2CCCCNC2=O)no1 | u | 3.4µM* | 14% | u | u | x
COC(=O)CN1C(=O)[C@H]2[C@@H](c3ccc(C)o3)N3C(=O)CN(Cc4ccccn4)C(=O)[C@@]3(Cc3ccccc3)[C@H]2C1=O | -6% | 5% | 6% | 1% | -1% | x
COc1cccc(OCc2cc(/C=N/NC(=O)c3ccn[nH]3)ccc2OC)c1 | 20% | 15µM* | 8% | 13% | 7% | 19%
COc1ccc(-n2cc(C(=O)Oc3cc(C)cc(C)c3)c3ccccc3c2=O)cc1 | x | -1% | x | x | x | x
O=C(CSc1nnc(-c2ccccn2)n1Cc1ccccc1)Nc1ccc2c(c1)OCO2 | -3% | -1% | -1% | -3% | 21µM* | -17%
COc1cc(NC(=O)C2CCCCC2)c2ncccc2c1 | 6% | 15µM* | 2% | 16% | 14% | -6%
CSc1nc2ccc(NC(=O)NC(=O)c3c(F)cccc3F)cc2s1 | u | -19% | 6% | u | 14% | x
O=c1oc(-c2ccc([N+](=O)[O-])cc2)nc2ccccc12 | 11% | -10% | 11% | 13% | 24% | 1%
Cc1cc(=O)c2c(O)c3c(O)cc(=O)c4c3c3c(cc(O)c1c23)C(C)(C)C=4O | x | x | x | x | x | -11%
COC(c1ccccc1)c1nnc(CCC(=O)N2CCCCCCC2)o1 (configuration not stated) | -4% | -4% | 1% | -2% | 8% | x
c1ccc(OCc2nc3ccccc3[nH]2)cc1 | 2.8µM* | 12µM* | u | 4µM* | u | 13µM*
O=C(Nc1cccnc1)c1ccc(Br)s1 | 14% | 7%[2.3 µM] | 5% | 26% | 15% | -12%
CCOC(=O)Cc1csc(NC(=O)COc2ccc(C)cc2)n1 | -1% | 13µM* | 0% | -1% | -14% | x
Cc1cc(Cl)ccc1OCC(=O)Nc1ccncc1 | -6% | 15µM* | u | -13% | u | x
COc1ccc(-c2csc(NC(=O)c3ccco3)n2)cc1 | 2.8µM* | 9.5µM* | 16% | 2.2µM* | u | 7.9µM*

Bioassay records from PubChem BioAssay.
